According to PubChem BioAssay (NCI):
This is part of a sample that, as a whole, favours compounds with a hit. Of some 79,000 tested, about 15% had one in any assay. A number with no mark means an inactive call. Calls of active or inactive are those of the source. Rule as the data show it: active = growth inhibition above about 70%; inactive = the rest.

Assays:
[1] = NCI Yeast Anticancer Drug Screen. Data for the mec2-1 strain (AID 157); conditions: S. cerevisiae mec2-1 strain, hits give high values
Outline: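 Each compound was tested on mec2-1 yeast, a strain altered in DNA damage repair or cell cycle control. Growth inhibition is reported relative to vehicle.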

[2] = NCI Yeast Anticancer Drug Screen. Data for the rad14 strain (AID 159);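 also: 0% = growth of vehicle-treated control cultures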; conditions: S. cerevisiae rad14 strain growth inhibition, hits give high values
Outline: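 Screen for anticancer potential: a yeast strain altered in DNA damage repair is grown with compound, and reduced growth is quantified against vehicle controls.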

[3] = NCI Yeast Anticancer Drug Screen. Data for the sgs1 mgt1 strain (AID 161);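 also: 0% = growth of cultures given vehicle only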; conditions: S. cerevisiae sgs1 mgt1 strain, hits give high values
Outline: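 Mutant yeast exposed to compound; growth scored against vehicle-only wells.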

[4] = NCI Yeast Anticancer Drug Screen. Data for the CLN2oe strain (AID 163);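 also: 0% = growth of vehicle-only control cultures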; conditions: S. cerevisiae CLN2oe strain, hits give high values
Outline: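 First, the altered yeast strain was treated with each compound; second, its growth was measured; finally, inhibition was derived by comparison with vehicle controls.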

[5] = NCI Yeast Anticancer Drug Screen. Data for the cln2 rad14 strain (AID 165);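 also: 0% = growth equal to vehicle treated cultures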; conditions: S. cerevisiae cln2 rad14 strain, hits give high values
Outline: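 Test compounds were added to cln2 rad14 yeast cultures; inhibition of growth was then determined by comparison with vehicle treatment.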

[6] = NCI Yeast Anticancer Drug Screen. Data for the bub3 strain (AID 167); conditions: S. cerevisiae bub3 mutant strain, hits give high values
Outline: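 Screening used yeast with an engineered genetic alteration affecting cell cycle control. Compound-exposed cultures were compared with vehicle cultures, and reduced growth was taken as inhibition.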

[7] = NCI Yeast Anticancer Drug Screen. Data for the wt2 strain (AID 169);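 also: 0% = growth of vehicle-treated yeast cultures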; conditions: S. cerevisiae wt2 strain growth inhibition, hits give high values
Outline: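 The panel's yeast strains carry defined changes in DNA repair or cell cycle genes. Each strain is grown with compound, and growth loss is scored relative to vehicle.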

[8] = NCI Yeast Anticancer Drug Screen. Data for the mlh1 strain (AID 171);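 also: 0% = growth of vehicle-treated control cultures of the same strain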; conditions: S. cerevisiae mlh1 strain growth inhibition, hits give high values
Outline: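 Inhibition values reflect reduced yeast growth in the presence of compound, referenced to vehicle controls, using a strain chosen for its alteration in DNA repair or cell cycle control.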

[9] = NCI Yeast Anticancer Drug Screen. Data for the sgs1 strain (AID 173);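 also: 0% = growth of vehicle-only control cultures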; conditions: S. cerevisiae sgs1 mutant, hits give high values
Outline: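 Vehicle-treated cultures served as reference for growth inhibition of a yeast strain altered in DNA damage repair or cell cycle control after compound exposure.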

[10] = NCI Yeast Anticancer Drug Screen. Data for the mlh1 rad18 strain (AID 175); conditions: S. cerevisiae mlh1 rad18 strain growth inhibition, hits give high values
Outline: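 Inhibition values reflect reduced growth of mutant yeast versus vehicle-treated controls following compound exposure; the mutations affect DNA damage repair.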

[11] = NCI Yeast Anticancer Drug Screen. Data for the rad18 strain (AID 177); conditions: S. cerevisiae rad18 mutant growth inhibition, hits give high values
Outline: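 Steps: expose repair-mutant yeast to compound; measure growth; express as inhibition relative to vehicle control.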

[12] = NCI Yeast Anticancer Drug Screen. Data for the rad52 strain (AID 147);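 also: 0% = growth of vehicle-treated control cultures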; conditions: S. cerevisiae rad52 mutant growth inhibition, hits give high values
Outline: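 Inhibition of yeast growth, referenced to vehicle controls, was the measured output for a strain with defective DNA damage repair.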

[13] = NCI Yeast Anticancer Drug Screen. Data for the wt1 strain (AID 149);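 also: 0% = growth of vehicle-treated wt1 cultures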; conditions: S. cerevisiae wt1 strain (SPY 50644) growth inhibition, hits give high values
Outline: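 Using yeast strain wt1, compound-induced growth inhibition was determined against vehicle-treated cultures.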

[14] = NCI Yeast Anticancer Drug Screen. Data for the rad50EPP+ strain (AID 151);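 also: 0% = growth of vehicle-treated control cultures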; conditions: S. cerevisiae rad50 mutant strain, hits give high values
Outline: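 Genetically defined yeast (rad50EPP+, DNA damage repair alteration) is grown with compound, and inhibition of growth is expressed relative to vehicle-treated controls.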

[15] = NCI Yeast Anticancer Drug Screen. Data for the mgt1 strain (AID 153); conditions: S. cerevisiae mgt1 mutant growth inhibition, hits give high values
Outline: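 In the mgt1 strain, test compounds were added and growth inhibition was determined relative to vehicle-treated controls.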

[16] = NCI Yeast Anticancer Drug Screen. Data for the rad50 strain (AID 155);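 also: 0% = growth of vehicle-only cultures of the same strain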; conditions: S. cerevisiae rad50 strain growth inhibition, hits give high values
Outline: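 Relative growth inhibition (compound vs vehicle) was measured in yeast with a defined repair-gene alteration.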

[17] = at 5.0 µM (retest, dose inferred, filed as 0.5)
[18] = at 50.0 µM (retest, dose inferred, filed as 5.0)

For `C(=C\c1ccccc1)/COc1ccccc1C(N1CCOCC1)n1nc2ccccc2n1` (stereo unspecified), the growth inhibition [1, 17] was 3%, the growth inhibition ([1]; at 11.0 µM) was -1% and the growth inhibition ([1]; at 33.0 µM) was 86% (active). For the same compound, the growth inhibition [1, 18] was 95% (active), the growth inhibition ([1]; at 50.0 µM) was 98.8% (active) and the growth inhibition ([1]; at 100.0 µM) was 98% (active). The growth inhibition ([2]; at 1.2 µM) was -4%, the growth inhibition ([2]; at 3.7 µM) was 0% and the growth inhibition ([2]; at 11.0 µM) was 35%. The growth inhibition ([2]; at 33.0 µM) was 97% (active), the growth inhibition ([2]; at 100.0 µM) was 98% (active) and the growth inhibition [3, 17] was -1%. The growth inhibition [3, 18] was 97% (active), the growth inhibition ([3]; at 50.0 µM) was 97.9% (active) and the growth inhibition ([4]; at 1.2 µM) was 0%. For the same compound, the growth inhibition ([4]; at 3.7 µM) was -9%, the growth inhibition ([4]; at 11.0 µM) was -10% and the growth inhibition ([4]; at 33.0 µM) was 11%. For the same compound, the growth inhibition ([4]; at 100.0 µM) was 93% (active), the growth inhibition [5, 17] was 11% and the growth inhibition [5, 18] was 81% (active). The growth inhibition ([5]; at 50.0 µM) was 91.2% (active), the growth inhibition ([6]; at 1.2 µM) was 1% and the growth inhibition ([6]; at 3.7 µM) was -14%. The growth inhibition [6, 17] was 3%, the growth inhibition ([6]; at 11.0 µM) was -4% and the growth inhibition ([6]; at 33.0 µM) was 86% (active). The growth inhibition [6, 18] was 98% (active), the growth inhibition ([6]; at 50.0 µM) was 98.3% (active) and the growth inhibition ([6]; at 100.0 µM) was 97% (active). The growth inhibition ([7]; at 1.2 µM) was -4%, the growth inhibition ([7]; at 3.7 µM) was 1% and the growth inhibition ([7]; at 11.0 µM) was 25%. For the same compound, the growth inhibition ([7]; at 33.0 µM) was 95% (active), the growth inhibition ([7]; at 100.0 µM) was 99% (active) and the growth inhibition ([8]; at 1.2 µM) was -2%. The growth inhibition ([8]; at 3.7 µM) was -2%, the growth inhibition ([8]; at 11.0 µM) was 37% and the growth inhibition ([8]; at 33.0 µM) was 93% (active). For the same compound, the growth inhibition ([8]; at 100.0 µM) was 97% (active), the growth inhibition ([9]; at 1.2 µM) was 23% and the growth inhibition ([9]; at 3.7 µM) was 22%. For the same compound, the growth inhibition ([9]; at 11.0 µM) was 54%, the growth inhibition ([9]; at 33.0 µM) was 96% (active) and the growth inhibition ([9]; at 100.0 µM) was 99% (active). For the same compound, the growth inhibition [10, 17] was 16%, the growth inhibition [10, 18] was 99% (active) and the growth inhibition ([10]; at 50.0 µM) was 99% (active). For the same compound, the growth inhibition ([11]; at 1.2 µM) was -2%, the growth inhibition ([11]; at 3.7 µM) was -7% and the growth inhibition ([11]; at 11.0 µM) was 6%. For the same compound, the growth inhibition ([11]; at 33.0 µM) was 86% (active) and the growth inhibition ([11]; at 100.0 µM) was 98% (active).

Work on `O=C1c2ccccc2C(=O)c2cc(CBr)ccc21` yielded a growth inhibition ([12]; at 1.2 µM) of 5%, a growth inhibition ([12]; at 3.7 µM) of 16% and a growth inhibition ([12]; at 11.0 µM) of 21%. For the same compound, the growth inhibition ([12]; at 33.0 µM) was 79% (active), the growth inhibition ([12]; at 100.0 µM) was 91% (active) and the growth inhibition ([13]; at 1.2 µM) was 0%. For the same compound, the growth inhibition ([13]; at 3.7 µM) was 0%, the growth inhibition ([13]; at 11.0 µM) was -1% and the growth inhibition ([13]; at 33.0 µM) was 18%. It also gave a growth inhibition ([13]; at 100.0 µM) of 53%, a growth inhibition ([14]; at 1.2 µM) of 27% and a growth inhibition ([14]; at 3.7 µM) of 56%. For the same compound, the growth inhibition ([14]; at 11.0 µM) was 73% (active), the growth inhibition ([14]; at 33.0 µM) was 94% (active) and the growth inhibition ([14]; at 100.0 µM) was 95% (active). It also gave a growth inhibition ([15]; at 1.2 µM) of 0%, a growth inhibition ([15]; at 3.7 µM) of 2% and a growth inhibition ([15]; at 11.0 µM) of 4%. It also gave a growth inhibition ([15]; at 33.0 µM) of 21%, a growth inhibition ([15]; at 100.0 µM) of 68% and a growth inhibition ([16]; at 1.2 µM) of 2%. The growth inhibition ([16]; at 3.7 µM) was 14%, the growth inhibition [16, 17] was 48% and the growth inhibition ([16]; at 11.0 µM) was 29%. For the same compound, the growth inhibition ([16]; at 33.0 µM) was 82% (active), the growth inhibition [16, 18] was 90% (active) and the growth inhibition ([16]; at 50.0 µM) was 99.2% (active). For the same compound, the growth inhibition ([16]; at 100.0 µM) was 92% (active), the growth inhibition ([1]; at 1.2 µM) was 1% and the growth inhibition ([1]; at 3.7 µM) was 2%. For the same compound, the growth inhibition [1, 17] was 32%, the growth inhibition ([1]; at 11.0 µM) was 5% and the growth inhibition ([1]; at 33.0 µM) was 32%. The growth inhibition [1, 18] was 77% (active), the growth inhibition ([1]; at 50.0 µM) was 90% (active) and the growth inhibition ([1]; at 100.0 µM) was 71% (active). The growth inhibition ([2]; at 1.2 µM) was -2%, the growth inhibition ([2]; at 3.7 µM) was 6% and the growth inhibition ([2]; at 11.0 µM) was 12%. For the same compound, the growth inhibition ([2]; at 33.0 µM) was 53%, the growth inhibition ([2]; at 100.0 µM) was 89% (active) and the growth inhibition [3, 17] was 54%. The growth inhibition [3, 18] was 89% (active), the growth inhibition ([3]; at 50.0 µM) was 99.2% (active) and the growth inhibition ([4]; at 1.2 µM) was 1%. For the same compound, the growth inhibition ([4]; at 3.7 µM) was 5%, the growth inhibition ([4]; at 11.0 µM) was 8% and the growth inhibition ([4]; at 33.0 µM) was 28%. The growth inhibition ([4]; at 100.0 µM) was 61%, the growth inhibition [5, 17] was 33% and the growth inhibition [5, 18] was 76% (active). For the same compound, the growth inhibition ([5]; at 50.0 µM) was 57.5%, the growth inhibition ([6]; at 1.2 µM) was 1% and the growth inhibition ([6]; at 3.7 µM) was 0%. It also gave a growth inhibition [6, 17] of 30%, a growth inhibition ([6]; at 11.0 µM) of 1% and a growth inhibition ([6]; at 33.0 µM) of 26%. For the same compound, the growth inhibition [6, 18] was 79% (active), the growth inhibition ([6]; at 50.0 µM) was 86.2% (active) and the growth inhibition ([6]; at 100.0 µM) was 54%. The growth inhibition ([7]; at 1.2 µM) was 9%, the growth inhibition ([7]; at 3.7 µM) was 3% and the growth inhibition ([7]; at 11.0 µM) was 13%. The growth inhibition ([7]; at 33.0 µM) was 18%, the growth inhibition ([7]; at 100.0 µM) was 69% and the growth inhibition ([8]; at 1.2 µM) was 2%. For the same compound, the growth inhibition ([8]; at 3.7 µM) was 9%, the growth inhibition ([8]; at 11.0 µM) was 17% and the growth inhibition ([8]; at 33.0 µM) was 40%. For the same compound, the growth inhibition ([8]; at 100.0 µM) was 85% (active), the growth inhibition ([9]; at 1.2 µM) was -2% and the growth inhibition ([9]; at 3.7 µM) was -14%. The growth inhibition ([9]; at 11.0 µM) was 23%, the growth inhibition ([9]; at 33.0 µM) was 74% (active) and the growth inhibition ([9]; at 100.0 µM) was 94% (active). For the same compound, the growth inhibition [10, 17] was 63%, the growth inhibition [10, 18] was 92% (active) and the growth inhibition ([10]; at 50.0 µM) was 96% (active). The growth inhibition ([11]; at 1.2 µM) was 2%, the growth inhibition ([11]; at 3.7 µM) was 10% and the growth inhibition ([11]; at 11.0 µM) was 23%. The growth inhibition ([11]; at 33.0 µM) was 78% (active) and the growth inhibition ([11]; at 100.0 µM) was 93% (active).
